Screens: PubChem, National Center for Advancing Translational Sciences (NCATS)
Sm TGR inh = S. mansoni TGR enzyme inhibition; Q962Y6; AID 485364; purified TGR, DTNB reduction, TNB absorbance 405 nm; Potency, µM (series often up to 114 µM), for inactives: top-dose activity change, negative = inhibition, most hits filed as inhibitors; actives 3% (n = 360,000); further: on the % scale 0 is the no-effect control and ±100 the full control effect; nearly all actives have a fitted effect of over 60% in size
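First, TGR (20 nM dispensed) and NADPH were mixed with compound. Second, a 15 min room-temperature incubation followed. Third, further NADPH and then DTNB were added to start the reaction. Finally, TNB absorbance was monitored kinetically.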
Pf growth 96h = P. falciparum growth inhibition at 96 hour, primary screen for plastid delayed-death inhibitors; P. falciparum luciferase reporter growth, 96 h; Potency, µM (titrated, usually from 28.7 µM), for inactives: at the top dose activity change, negative = inhibition, actives largely listed as inhibitors; actives 6.9% (n = 320,000); further: on the % scale 0 is the no-effect control and ±100 the full control effect
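96 h incubation, 37 C, 5% CO2, of luciferase-reporter P. falciparum-infected RBCs (2% hematocrit, 0.05% parasitemia final) with test compounds; endpoint luminescence.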
SARS PLpro yeast = SARS-CoV PLP inhibition in yeast | Potency, µM (titrated, usually from 32.9 µM), inactives show at the highest dose activity, positive = growth rescue, actives largely listed as activators | S. cerevisiae expressing SARS-CoV PLpro, growth rescue | AID 485353 | actives 0.19% (n = 330,000); calls by dose curve; further: 0% is about no effect; nearly all actives have a fitted effect of over 55% in size
Pf growth 48h = inhibits P. falciparum growth in the first generation, 48 h; AID 504832; P. falciparum luciferase growth in erythrocytes, 48 h; Potency, µM (top dose mostly 28.7 µM), inactives show at the top dose activity change, negative = inhibition, actives largely listed as inhibitors; actives 5.9% (n = 310,000); further: on the % scale 0 is the no-effect control and ±100 the full control effect
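A one-generation exposure of luciferase-tagged malaria parasites in RPMI 1640/Albumax erythrocyte culture, 37 C and 5% CO2. Inhibition is inferred from decreased luminescence after adding detection reagent.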
The depositor's hits bear a star; ? = inconclusive; · = not tested or not shown; [ ] = another dose, or the depositor's remark. Shown are actives, neighbours in structure and some others; about 12% of the full set was active somewhere. Unless noted, the call rests on the fitted dose curve; in most records, active means well fitted curve in the direction sought with a large enough effect; inconclusive means small, poorly fitted or top-dose-only effect, or another doubt; inactive means no such curve, though single readings can be large; an effect the other way counts as inactive or inconclusive. Potency means the concentration at half of the fitted maximal effect.

SMILES | Sm TGR inh | Pf growth 96h | SARS PLpro yeast | Pf growth 48h
O=C1c2ccccc2C(=O)c2c1ccc1c(=O)n(-c3ccccc3)[nH]c21 | -1.1% | 19.0% | -17.8% | 1.1%
CCOc1ccc(-c2nnc(SCC(=O)Nc3cccc(C#N)c3)o2)cc1 | 10µM* | · | · | ·
CCOC(=O)c1c(NC(=O)/C=C/c2ccc(OCC)cc2)sc2c1CCCC2 | -3.0% | · | · | ·
COc1cccc(-c2cccc(NC(=O)C3CCN(Cc4cccc(C)n4)CC3)c2)c1 | ? | 7.7% | ? | ?
Cc1ccccc1-n1nnnc1Sc1nnnn1-c1ccccc1 | -28.6% | · | -17.9% | 8.28µM*
C=CCN1C(=O)C(CCCC)NC1=S (stereo not drawn) | 3.1% | 30.6% | 26.7% | 8.3%
N#CCC(=O)N/N=C/c1cccc(Oc2ccccc2)c1 | 12.2% | -3.4% | 0.3% | 246.5%
CC(=O)Nc1cccc(NC(=O)c2cccc(S(=O)(=O)N3CCN(Cc4ccccc4)CC3)c2)c1 | -2.9% | 10.4µM* | 6.6% | 10.4µM*
CC(C)(OC(=O)c1ccc(F)cc1)c1cc2ccccc2c(=O)o1 | -24.6% | 35.3% | 2.0% | 0.9%
O=[N+]([O-])c1nn(-c2ccc3c(c2)OCCO3)n(O)c1=NC1CCCCC1 | ? | ? | 3.0% | ·
COc1cccc(C(=O)NCC2CCCN2S(=O)(=O)c2ccccc2)c1 (stereo not drawn) | -10.6% | 11.7µM* | 4.1% | ?
Cc1ccc(CN2CCN(C(=O)CC(C)C)CC2)cc1 | 0.0% | ? | 6.4% | 2.7%
Cc1cnc(C(=O)OCC(=O)N2CCN(C(=O)c3ccco3)CC2)cn1 | -1.9% | 5.22µM* | 5.2% | -0.9%
Cc1cccc(C)c1NC(=S)N(Cc1ccccc1)Cc1cccnc1 | -17.3% | -19.1% | 6.7% | ?
COc1cc(Cl)c(C)cc1NC(=O)CCc1c(C)nc2c3cccnc3nn2c1C | -13.8% | · | · | ·
CCCCCCCCCC[n+]1cccc(C(=O)N(CC)CC)c1 | -0.8% | 3.7µM* | -16.5% | 3.7µM*
CCCn1nc(NC(=O)c2ccco2)c2cc3ccccc3nc21 | 44.7µM* | ? | -2.2% | 8.2%
Cc1cccc(C)c1Oc1nc(-c2ccccc2)ncc1S(=O)(=O)c1ccccc1 | -3.8% | ? | 4.7% | 2.08µM*
COc1ccc(CNC(=O)CSCc2nc(-c3ccccc3C)oc2C)cc1 | 3.9% | · | · | ·
CC(=O)OCC(=O)[C@@]12OC(C)(C)O[C@@H]1C[C@H]1[C@H]3C[C@H](F)C4=CC(=O)C=C[C@@]4(C)[C@]3(F)[C@H](O)C[C@@]12C | · | ? | · | -27.6%[12.8 µM]
CC(=O)N1c2ccc3ccccc3c2C2C=CCC2C1c1ccc(Br)cc1 (stereo not drawn) | -18.3% | 45.5% | -12.1% | 5.86µM*
CCOc1ccc(S(=O)(=O)n2cc(F)c(=O)[nH]c2=O)cc1 | · | 13.1µM* | -3.8% | ?
COc1cc(CNC(=O)C2CCCC2)cc(OC)c1OC | 3.16µM* | 20.5% | 2.7% | 9.2%
CC1CCCN(CCCNC(=O)c2cn(C)c3ccc(S(=O)(=O)N(C)C4CCCCC4)cc3c2=O)C1 (stereo not drawn) | -8.0% | 20.7% | -1.0% | 13.1µM*
COc1ccc(Cl)cc1NC(=O)CN(c1cc(C)cc(C)c1)S(=O)(=O)c1c(C)n[nH]c1C | -0.1% | · | · | ·
SMILES | Sm TGR inh | Pf growth 96h | SARS PLpro yeast | Pf growth 48h
Cc1cccc(C(=O)NC2CCN(C(=O)Nc3ccccc3C)CC2)c1 | 14.2% | 28.7% | 0.2% | 4.9%
C=Cn1cc[n+](CC(=O)c2cccs2)c1 | -1.9% | 6.57µM* | 3.1% | ?
Clc1ccc(C2=Nn3c(nnc3-c3n[nH]c4c3CCC4)SC2)cc1Cl | 1.0% | ? | -9.2% | 11.7µM*
COc1cc(C(=O)N(Cc2cc3cc(C)ccc3[nH]c2=O)CC2CCCO2)cc(OC)c1OC (stereo not drawn) | -10.9% | -4.4% | 2.7% | -1.8%
COc1ccc(N2C(=O)CC(N3CCN(c4ccc(Cl)cc4)CC3)C2=O)cc1 (stereo not drawn) | 44.7µM* | 0.0% | 2.7% | 17.0%
COC(=O)c1cscc1S(=O)(=O)Cc1ccccc1 | 10µM* | -22.2% | 3.3% | 26.8%
CCOc1ccc(CN(C(=O)c2ccco2)C2CCS(=O)(=O)C2)cc1 (stereo not drawn) | -30.0% | 2.0% | 2.2% | 10.2%
COc1cccc(N=Cc2nc(-c3ccccc3)oc2OC(C)=O)c1 | 10µM* | 146.6% | -1.9% | 49.4%
Cc1cc(C)cc(Cn2ncc(Cl)c(Cl)c2=O)c1 | 2.82µM* | -26.7% | -45.3% | 12.2%
COC(=O)C1=C(C)N(Cc2ccccc2)C(=NCC2CC2)N[C@H]1c1ccc(Br)cc1 | -10.0% | ? | 7.3% | ?
COc1ccc(NS(=O)(=O)c2cc(NC(=O)CCNC(C)=O)ccc2N2CCCCC2)cc1 | 3.2% | ? | -2.7% | 9.28µM*
CC(C)c1ccc(/C=C(\C#N)c2nc(-c3ccc(O)cc3)cs2)cc1 | -1.0% | · | · | ·
CCOC(=O)/C=C/C(=O)OCC(=O)Nc1ccc([N+](=O)[O-])cc1 | 3.98µM* | -15.5% | -4.0% | 34.5%
O=C(NCCc1c[nH]c2ccccc12)C(=O)NCC1OCCN1S(=O)(=O)c1ccccc1 (stereo not drawn) | -1.7% | 7.7% | 0.6% | -1.6%
CC(C)C[C@H]1CN=C(Nc2ccccc2)N1CC1CCCCCC1 | -5.5% | 10.4µM* | 3.8% | ?
CN1CCN(CCCNC(=O)c2ccc(Cn3c(=S)[nH]c4ccc(Br)cc4c3=O)cc2)CC1 | -13.3% | 1.1% | -0.2% | ?
COC(=O)C1=CNC=C(C(=O)OC)C1c1ccc(Cl)cc1 | -2.5% | 1.3% | 2.9% | 9.28µM*
CCOC(=O)c1ccc(NC(=O)CN2CCN(CCN=CC3=C(O)CC(C)(C)CC3=O)CC2)cc1 | ? | -4.7% | 14.9% | -13.5%
O=C1NC(c2cccnc2)Nc2sc3c(c21)CCCC3 (stereo not drawn) | 44.7µM* | 75.7% | -28.9% | 105.3%
CCOC(=O)c1n[nH]n2c1nc(=S)c1ccccc12 | 11.2µM* | ? | -7.3% | -5.1%
Cn1c(=O)[nH]c(=O)c2c1nc([N+](=O)[O-])n2Cc1ccccc1 | 1.78µM* | 13.1µM* | -1.7% | 7.38µM*
COc1ccc(NC(=S)NC(=O)c2ccc3c(c2)OCCO3)cc1 | · | · | 0.2% | ·
CCC(=O)c1ccc(OC(=O)C2CCN(C3=NS(=O)(=O)c4ccccc43)CC2)cc1 | -10.6% | 0.0% | -2.1% | 51.4%
CCOC(=O)C1(Cc2ccccc2)CCN(Cc2cccc(OC)c2O)CC1 | 2.1% | 10.4µM* | -0.5% | ?
CCc1ccc(NC(=O)CSC2=Nc3ccccc3C3=NC(CC(=O)NCc4ccc5c(c4)OCO5)C(=O)N23)cc1 (stereo not drawn) | -13.0% | · | · | ·
SMILES | Sm TGR inh | Pf growth 96h | SARS PLpro yeast | Pf growth 48h
CCN1C(=O)[C@H]2[C@@H](c3ccc(Cl)cc3)N3C(=O)CN(CC4CC4)C(=O)[C@@]3(C)[C@H]2C1=O | -18.0% | -18.4% | 0.9% | 20.9%
C/C(CC(=O)Nc1cc(C)ccn1)=N\NC(=O)C(=O)Nc1cccc(C)c1 | -1.9% | 1.47µM* | -22.5% | 81.8%
COc1ccc(-c2nn3c(-c4ccccc4)nnc3s2)cc1 | -5.3% | 4.9%[5.75 µM] | -0.1% | ?
COc1cc(C(=O)Nc2nnc(C3=COCCO3)o2)cc(OC)c1OC | -10.5% | 13.2% | -5.3% | -23.0%
COc1ccccc1NC(=O)N1CCN(C(=O)Nc2ccccc2OC)CC1 | -6.0% | 31.7% | -1.4% | -13.9%
Cc1cc(C(=O)OCC(=O)N(C)c2c(N)n(Cc3ccccc3)c(=O)[nH]c2=O)c(C)n1-c1ccccc1 | 1.0% | ? | -5.5% | ?
